Out of some 310,000 compounds screened, about 14,000 (4.5%) showed an effect of 50% or more. Effects have a minus sign here. The list comes from a sample in which strong results are over-represented; it also holds similar structures and randomly drawn compounds.
molecular target: human ether-à-go-go-related gene (hERG) potassium channel (human, UniProt Q12809); test: primary screen, population patch clamp on CHO cells stably expressing hERG; higher = less effect of the substance
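Note: peak tail current of the secondary pulse compared with the same well before compound.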

Chain of human ether-à-go-go-related gene (hERG) potassium channel (Q12809 whole entry, looked up): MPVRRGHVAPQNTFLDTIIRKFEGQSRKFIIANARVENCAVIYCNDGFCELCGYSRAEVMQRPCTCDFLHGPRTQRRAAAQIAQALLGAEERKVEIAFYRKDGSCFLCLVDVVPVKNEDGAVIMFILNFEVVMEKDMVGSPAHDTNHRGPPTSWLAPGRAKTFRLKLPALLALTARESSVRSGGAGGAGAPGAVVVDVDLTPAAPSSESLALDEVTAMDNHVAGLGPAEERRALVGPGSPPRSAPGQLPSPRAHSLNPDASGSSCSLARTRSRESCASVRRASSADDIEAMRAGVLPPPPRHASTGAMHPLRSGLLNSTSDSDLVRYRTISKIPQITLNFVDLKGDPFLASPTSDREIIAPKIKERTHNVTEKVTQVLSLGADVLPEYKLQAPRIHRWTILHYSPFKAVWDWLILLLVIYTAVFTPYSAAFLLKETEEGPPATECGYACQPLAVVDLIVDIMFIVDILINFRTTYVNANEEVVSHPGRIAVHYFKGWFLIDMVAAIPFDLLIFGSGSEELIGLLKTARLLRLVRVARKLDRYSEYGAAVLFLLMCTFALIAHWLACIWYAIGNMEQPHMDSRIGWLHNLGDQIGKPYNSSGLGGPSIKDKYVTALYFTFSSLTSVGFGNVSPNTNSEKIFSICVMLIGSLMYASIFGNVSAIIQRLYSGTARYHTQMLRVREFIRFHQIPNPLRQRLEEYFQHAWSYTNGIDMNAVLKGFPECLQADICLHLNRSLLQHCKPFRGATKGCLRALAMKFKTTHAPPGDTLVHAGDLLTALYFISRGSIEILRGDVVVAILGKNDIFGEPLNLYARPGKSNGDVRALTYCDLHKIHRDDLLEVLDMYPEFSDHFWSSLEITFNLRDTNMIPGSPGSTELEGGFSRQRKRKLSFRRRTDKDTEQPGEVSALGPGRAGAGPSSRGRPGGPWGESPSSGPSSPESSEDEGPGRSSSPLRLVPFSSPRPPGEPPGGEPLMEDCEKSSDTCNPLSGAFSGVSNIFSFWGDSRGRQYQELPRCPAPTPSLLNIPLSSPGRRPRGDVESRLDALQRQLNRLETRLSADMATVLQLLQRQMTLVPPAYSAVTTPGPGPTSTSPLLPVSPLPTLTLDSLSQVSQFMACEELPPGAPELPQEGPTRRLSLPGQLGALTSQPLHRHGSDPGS

SMILES	hERG current change (%, negative = inhibition) at 10uM [%]
COc1ccc(NC(=S)N2CCN(C/C=C/c3ccccc3)CC2)c(OC)c1	-64.2
COc1cc2nc(SCC(N)=O)n(CCC3=CCCCC3)c(=O)c2cc1OC	-10.9
COc1ccc(Cl)c2sc(N(Cc3cccnc3)C(C)=O)nc12	13.2
COc1ccc(-c2[nH]c(-c3ccc4c(c3)OCO4)nc2-c2ccccc2)cc1	1.88
COc1cc(CN2CCN(C(=O)COc3ccccc3)CC2)cc(OC)c1OC	-14.1
Cc1ccc(C(=O)NC(=S)NCc2cccnc2)cc1	-7.52
COc1cccc(CCN2CCC(CNS(=O)(=O)c3cc(-c4cc(C)no4)ccc3C)CC2)c1	-77.2
CC(C)Cn1c(CN2CCN(C)C(CCO)C2)nc2ccccc21 (stereo not shown)	4.02
CCOC(=O)C1=C(N)N2C(=O)C(C)SC2=C(C(=O)OCC)C1c1cc(OC)c(OC)c(OC)c1 (stereo not shown)	1.27
CCC1CCCCN1c1nc(-c2ccncc2)nc2ccccc12 (stereo not shown)	-42.5
Cc1c(C=O)c2ccccc2n1Cc1ccc(F)cc1	-43.1
c1csc(CNc2nc(-c3cccs3)nc3ccccc23)c1	-6.81
Cc1c(Cl)c([N+](=O)[O-])nn1CCCC(=O)O	9.17
Cc1c(N=Nc2c(O)n(C)c(=O)n(C)c2=O)c(=O)n(-c2ccccc2)n1C	8.74
CCOc1cccc(OCC)c2c(C)[n+](CC3CCCO3)c(C)c1-2.[O-][Cl+3]([O-])([O-])[O-] (stereo not shown)	-36.9
COc1c(Cl)cc(Cl)cc1C(=O)Nc1ccc(CN2CCOCC2)cc1	8.37
Cc1nc(N2CCN(c3ccccn3)CC2)c2c(C)c(C(=O)Nc3ccc(F)c(Cl)c3)sc2n1	14.2
CCCCCCn1c(CN2CCCC(C)C2)nc2c1c(=O)n(C)c(=O)n2C (stereo not shown)	-58.1
Cc1ccc(C(c2nnnn2Cc2ccccc2)N2CCN(Cc3ccccc3)CC2)cc1 (stereo not shown)	-79
O=C([O-])c1ccc(-[n+]2c(-c3ccccc3)cc(-c3ccccc3)cc2-c2ccccc2)cc1	-0.807
O=C(CN1CCN(Cc2ccccc2)CC1)N/N=C/c1ccc(Br)s1	-60
O=C(Nc1ccc2c(c1)OCCO2)C1CCN(C(=O)c2ccc([N+](=O)[O-])cc2)CC1	-65.6

SMILES	hERG current change (%, negative = inhibition) at 10uM [%]
O=c1[nH]c(Nc2ccccc2Cl)cc2ccccc12	10.9
NNC(=O)c1c(O)c2cccc3c2n(c1=O)CCC3	22.4
O=C(Nc1ccc(S(=O)(=O)N2CCCC2)cc1)c1ccc2c(=O)n3c(nc2c1)CCCCC3	9.23
Nc1c(C(=O)NC23CC4CC(CC(C4)C2)C3)sc2nc3c(c(C(F)(F)F)c12)CCC3	0.00528
C[C@]12CS(=O)(=O)C[C@H]1SC(=S)N2c1ccccc1	-0.916
Cc1ccc(N/C=C/C(=O)c2ccco2)c(O)c1	8.63
CCCCNC(=O)C1CC(c2ccc(C(F)(F)F)cc2)=NO1 (stereo not shown)	3.73
CCOC(=O)C1=C(COC(=O)c2cccnc2Cl)NC(=O)NC1C (stereo not shown)	6.19
CCOC(=O)c1c(NC(=S)Nc2ccccc2)sc2c1CCN(CCc1ccccc1)C2	-64.1
COCCCNCCCCSc1ccc(Cl)cc1	-37.9
O=C(O/N=C(/c1ccccc1)c1ccncc1)c1ccccc1[N+](=O)[O-]	-14
Br.N=C1c2ccccc2CN1c1ccc(N2CCOCC2)c(S(=O)(=O)Nc2ccc(Cl)cc2)c1	-81
CCC12CN3CCN(CC(C3)C1O)C2 (stereo not shown)	-6.76
Cc1ccc(Cn2ccnc2C(=O)Nc2ccccc2)cc1	6.59
CCOCC(O)CSCc1ccc(Cl)cc1 (stereo not shown)	1.1
O=C1CC2(CCN(C(=O)c3c(F)cccc3Cl)CC2)Oc2ccccc21	-41.2
CCOc1ccc(CN2CCC(n3nccc3NC(=O)CCCc3ccccc3)CC2)cc1	-78.2
Cc1nc2cc3nc(C(F)(F)F)[nH]c3cc2[nH]1	0.0754
COc1ccccc1C(=O)Nc1ccnn1C1CCN(Cc2cn(C)c3ccccc23)CC1	-83.6
CC(C)c1ccc(NC2CCCN(C(=O)c3cccnc3)C2)cc1 (stereo not shown)	0.148
Cc1cc(=O)[nH]c(/N=C(\N)Nc2cccc3ccccc23)n1	11.5
Cc1ccc(OCC(=O)N2CCC3(CC2)CC(=O)c2ccccc2O3)cc1	-73.3

SMILES	hERG current change (%, negative = inhibition) at 10uM [%]
C[C@]12CC[C@@H]3c4ccc(O)c(O)c4CC[C@H]3[C@@H]1CC[C@@H]2O	15.4
Cc1ccc(S(=O)(=O)N(C)c2ccc(OCC(=O)N3CCCCC3)cc2)cc1	-10.5
COc1ccccc1NC(=O)c1cc(Cl)ccc1NC(=O)c1ccco1	-1.81
O=C1O/C(=C\c2ccccc2)c2ccccc21	-57.8
COc1ccc(C(=O)N2CCC3(CC2)NCCc2[nH]cnc23)cc1	-18.8
Cn1c(SCc2ccccc2C#N)nnc1-c1ccncc1	7.11
COc1ccc(N2CC(C(=O)Nc3nc(-c4ccccc4)c(C(C)=O)s3)CC2=O)c(OC)c1 (stereo not shown)	-0.242
CCCCN(CC)Cc1ccc(CNC(=O)Nc2ccccc2)o1	-9.65
COCCN1C=C2C(=O)C(C)(OC(=O)C3CCCC3)C(=O)C=C2C=C1c1ccsc1 (stereo not shown)	-6.22
O=S(=O)(Nc1cccnc1)c1cccc(C(F)(F)F)c1	-2.26
Cc1ccccc1N(C(=O)CNC(=O)c1ccco1)C(C(=O)NC1CCCCC1)c1cccnc1 (stereo not shown)	14.3
O=C(COc1ccc(Br)cc1Br)NC(=O)NC1CCCC1	22.3
CC(C)c1ccc(NNC(=O)C2CCC2)cc1	3.84
CSCCC(NC(=O)c1ccccc1Cl)C(=O)NNC(=O)c1csc(N2CCOCC2)n1 (stereo not shown)	-29.9
CCOc1ccc(CN2CCN(Cc3cccn3-c3cccnc3)CC2CCO)cc1 (stereo not shown)	-84.1
O=C(Nc1ccc(C(F)(F)F)cc1)c1csc(-c2ccncc2)n1	-25.4
CC(C)=CCCC1=CCC(/C=N/NC(N)=O)C(C)C1 (stereo not shown)	9
CC1CN(C2CCN(S(=O)(=O)c3ccc4ccccc4c3)CC2)CC(C)O1 (stereo not shown)	-22.5
Clc1ccc(CN=C2Nc3ccccc3CS2)cc1	14.9
O=C(Nc1nc2ccccc2n1Cc1ccccc1)c1ccco1	20.2
O=C(N/N=C\c1ccccn1)c1ccccc1O	11
O=C(Nc1ccc2c(c1)OCCO2)C1CCC1	7.7

SMILES	hERG current change (%, negative = inhibition) at 10uM [%]
COc1ccc(S(=O)(=O)Cc2ccc(C(=O)NCCc3cc(OC)ccc3OC)o2)cc1	-39.6
O=[N+]([O-])c1ccc(Sc2nccn2Cc2ccccc2)cc1	-59.5
Cc1ccc(CN2CCN(Cc3ccc(-n4cccn4)cc3C)CC2CCO)cc1 (stereo not shown)	-78.6
N#CCOC(=O)c1c2c(nc3ccccc13)CCC2	-23.1
CCCS(=O)(=O)N1CCCC(C(=O)NCCN(C)Cc2ccccc2)C1 (stereo not shown)	-8.41
COc1ccc(/C=C/C(=O)N/C(=C\c2ccco2)C(=O)NCCc2nc3ccccc3[nH]2)cc1	-72.7
CN(Cc1ccccc1)C(=O)c1ccc(NC(=O)C2=CSCCO2)cc1	-0.926
O=c1c2[nH]c3cccc(Cl)c3c2ncn1Cc1ccncc1	-13.6
CCCN(Cc1ccccc1)C(=S)Nc1ccc(C(C)=O)cc1	-12.1
Cc1nc2ncccn2c1-c1csc(Nc2cccc(C(=O)O)c2)n1	5.55
CCCn1cc(CN2CCC(n3nccc3NC(=O)c3ccccc3)CC2)c(C)n1	-11
CCOC(=O)C1=C(CN2CCN(C(=O)c3ccco3)CC2)NC(=O)NC1c1ccc(OC(C)C)cc1 (stereo not shown)	-69.3
COc1cccc(CN2CC(C(=O)NCc3cccc(N4CCCC4)c3)CCC2=O)c1 (stereo not shown)	-5.08
O=C(COc1ccccc1[N+](=O)[O-])N1CCN(S(=O)(=O)c2ccccc2)CC1	-46.6
CCCCN(CCCNC(=O)C1CCN(S(=O)(=O)N2CCOCC2)CC1)c1ccccc1	-48.8
COc1ccc(S(=O)(=O)n2cnc3ccccc32)cc1OC	12.4
Cc1nc(N2CCN(c3ccccn3)CC2)c2c(C)c(C(=O)Nc3ccc(F)cc3F)sc2n1	-57.9
Cc1ccc(Nc2c(-c3ccc(C)o3)nc3cnccn23)cc1	4.98
O=C(NC1CCCC1)C(c1ccncc1)N(C(=O)c1csnn1)c1cccc(F)c1 (stereo not shown)	17.2

Reference: article PMC4336329 (PLoS ONE, 2015)
